In ChEMBL document CHEMBL1961873, “Compounds: GSK PKIS; Assays: Nanosyn kinase panel” (2012):

What follows are compounds tested on Tyrosine-protein kinase ABL1 (Homo sapiens), P00519 [T315I]. Conditions: at 1 µM.

SMILES | inhibition [%]
Nc1ccc(C#Cc2cncnc2Nc2ccc(OCc3cccc(F)c3)c(Cl)c2)cc1 | 1.84
O=S(=O)(CCOCc1ccc(-c2ccc3ncnc(Nc4ccc(OCc5cccc(F)c5)c(Cl)c4)c3c2)o1)c1ccccc1 | 0.23
Nc1nccc(C#Cc2cncnc2Nc2ccc(OCc3cccc(F)c3)c(Cl)c2)n1 | 2.7
ON=C1CCc2cc(-c3nc(C4CCNCC4)[nH]c3-c3ccncc3)ccc21 | 1.59
Cc1cc(O)cc(C)c1/C=C/c1cncc(C(=O)N(C)C)c1 | 1.49
CCn1c(-c2nonc2N)nc2c(C#CC(C)(C)O)nc(OCCNC)cc21 | 4.21
Cc1cc(-c2ccccn2)cc(C)c1/C=C/c1cncc(-c2nn[nH]n2)c1 | 1.41
NS(=O)(=O)c1ccc(-c2cc3ccncc3cc2OCc2ccccc2)cc1 | 3.49
CS(=O)(=O)Nc1cccc(-c2ccc3c(NC(=O)C4CC4)n[nH]c3c2)c1 | 30.6
O=C(Nc1ccc(Oc2ccc3[nH]c(NC(=O)c4ccco4)nc3c2)cc1)Nc1cc(C(F)(F)F)ccc1F | 94.4
COc1ccc2ncnc(Nc3ccc(OCc4ccccc4)cc3)c2c1 | 3.21
COC(=O)c1cncc(/C=C/c2c(C)cc(O)cc2C)c1 | 5.95
Cc1ccc(C(=O)NC2CC2)cc1-c1ccc2[nH]ncc2c1 | 2.89
COc1cc2ncnc(Nc3ccc4c(cnn4Cc4ccccc4)c3)c2cc1OC | 7.47
Cc1ccc2c(c1)/C(=N/Nc1ccc(S(N)(=O)=O)cc1)C(=O)N2 | 7.37
CN(C)CCCn1c(-c2nonc2N)nc2cnccc21 | 1.3
CCCN1CCCC(c2ccc(Nc3nc(Nc4cc(F)ccc4C(N)=O)c4cc[nH]c4n3)c(OC)c2)C1 (configuration not stated) | 12.1
